Screening data from PubChem BioAssay.
Only some compounds are listed: those with a hit (about 21% of all), similar ones and a draw of the others.
MRP-1 activ: activators of MRP-1; viability increase, % at 10 µM; actives 0.61% (n = 140,000); H69AR cells + doxorubicin, viability rescue, CellTiter-Glo; AID 799;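 active = viability gain under doxorubicin at or above a set limit, the compound median plus 3 SD, cut at about 4.7% in these data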;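 also: MRP-1 overexpressing cells given doxorubicin 25 µM after compound pretreatment; 18-22 h compound pretreatment then 72 h with doxorubicin before readout; 0% = doxorubicin-only wells and 100% = vehicle-treated cells without doxorubicin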
CYP2C19 inh: blocks human cytochrome P450 2C19. CYP2C19 Supersomes, luciferin-H EGE luminescence, 30 min. inhibition, % at 5 µM. actives 21% (n = 96,000). P33261. AID 778;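 active = CYP2C19 inhibition above a set limit at 5 µM in the primary screen, cut at about 50% in these data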;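 also: plate controls were negative control wells for no effect and 2.5 mM tranylcypromine positive control for full effect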
Target sequence (P33261 whole entry, looked up): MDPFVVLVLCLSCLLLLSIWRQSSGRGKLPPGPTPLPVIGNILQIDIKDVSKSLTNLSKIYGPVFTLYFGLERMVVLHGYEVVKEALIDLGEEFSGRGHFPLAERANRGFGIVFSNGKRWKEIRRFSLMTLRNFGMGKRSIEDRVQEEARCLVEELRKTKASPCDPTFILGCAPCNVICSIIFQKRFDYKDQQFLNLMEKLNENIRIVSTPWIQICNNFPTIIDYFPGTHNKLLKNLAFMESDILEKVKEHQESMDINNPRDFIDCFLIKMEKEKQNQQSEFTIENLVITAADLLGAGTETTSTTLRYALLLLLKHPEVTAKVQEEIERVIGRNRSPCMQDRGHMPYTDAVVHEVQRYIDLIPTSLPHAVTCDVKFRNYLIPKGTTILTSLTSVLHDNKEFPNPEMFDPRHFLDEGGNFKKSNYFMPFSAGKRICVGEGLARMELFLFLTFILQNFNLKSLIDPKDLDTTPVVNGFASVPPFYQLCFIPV
CYP2C19 act: increases human CYP2C19 enzyme activity; P33261; recombinant CYP2C19, luciferin-H EGE luminescence; active compounds read high; 0 = fully inhibited enzyme, 1 = untreated enzyme; activation factor at 5 µM; 96,000 tested, under 10 active;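 active = activation factor of at least 2 at 5 µM in the primary screen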;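 also: 0 = wells with 2.5 mM tranylcypromine and 1 = vehicle-only wells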
CYP2C9 inh: human CYP2C9 inhibition; P11712; CYP2C9 Supersomes, luciferin-H conversion, luminescence; inhibition, % at 5 µM; actives 20% (n = 96,000); AID 777;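 active = blocking of liver enzyme CYP2C9 beyond about 50% at 5 µM, limit read from the data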
MRP resist rev: MRP-mediated drug resistance reversal; H69AR cells + 2 uM doxorubicin, CellTiter-Glo, 72 h; differential viability (reversal), % at 10 µM; actives 0.04% (n = 85,000); AID 602;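 active = viability drop by adding the cancer drug above about 55%, with treated viability meeting a 40% cutoff, limit read from the data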;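 also: viability without doxorubicin minus viability with 2 µM doxorubicin for each compound; larger differential means the compound sensitizes cells more to doxorubicin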
CYP2C9 activ: CYP2C9 (human) activation; actives 1.4% (n = 96,000); recombinant CYP2C9, luciferin-H conversion, luminescence; active compounds read high; factor 1 = untreated enzyme, 0 = blocked; activation factor at 5 µM; P11712;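 active = activation factor of 2 or more for CYP2C9 at a 5 µM dose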;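 also: 0 = sulfaphenazole-blocked wells and 1 = vehicle-only wells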
* hit, by the source's call; · = not tested or not shown.

SMILES	MRP-1 activ	CYP2C19 inh	CYP2C19 act	CYP2C9 inh	MRP resist rev	CYP2C9 activ
N#C/C(=C(/O)COC(=O)c1ccc(C#N)cc1)c1nc2ccccc2s1	0	·	·	·	·	·
CCN(C(=O)Cc1cccs1)c1nnc(-c2cccnc2)s1	-1	48	0.5	50*	-6	0.5
COc1ccc(CNC(=O)c2cnc3cc(C)ccn3c2=O)cc1	-1	62*	0.4	20	·	0.8
Cc1cc(N2CCN(c3cccc(C)c3C)CC2)nc(-c2ccccc2)n1	5.1*	·	·	·	14	·
Cc1ccc2c(c1)cc(CN(Cc1ccc3c(c1)OCO3)S(=O)(=O)c1ccccc1)c1nnnn12	0	80*	0.2	69*	-20	0.3
COc1ccc(CNC(=S)Nc2cccc(C)c2)cc1	-3	81*	0.2	-25	8	1.2
CC(SCc1ccccc1)C(=O)N/N=C/c1ccc2c(c1)OCO2 (stereo not drawn)	-2	80*	0.2	92*	·	0.1
C/C(Cc1ccccc1)=N\NC(=O)CNC(=O)c1ccc(C(C)(C)C)cc1	0	·	·	·	·	·
O=[N+]([O-])c1ccccc1NCCNS(=O)(=O)c1ccc(Cl)cc1	-1	·	·	·	·	·
Cc1ccccc1C(=O)c1c[nH]c(C(=O)NCc2cccs2)c1	0	-7	1.1	-2	·	1
COCCn1nnnc1C(c1cccs1)N1CCN(c2nc3ccccc3s2)CC1 (stereo not drawn)	-1	82*	0.2	89*	10	0.1
CC1=C(C(=O)OCc2ccccc2)C(c2ccoc2)C(C#N)=C(N)O1 (stereo not drawn)	-1	77*	0.2	48	0	0.5
COc1ccc(C(=O)c2oc3ccccc3c2N)cc1	-1	69*	0.3	28	-16	0.7
COc1ccc(CCNC(=O)COc2ccc(-c3ccc(C)cc3)cc2)cc1OC	-4	3	1	74*	·	0.3
CC(C)Nc1nc(SCC(N)=O)nc(N2CCOCC2)n1	-2	-4	1	10	17	0.9
COCCNC(=O)c1ccccc1NC(=O)c1ccccc1N(C)S(C)(=O)=O	0	·	·	·	·	·
CCOC(=O)N1CCN(C(=O)c2nn(-c3cc(OC)cc(OC)c3)c(=O)c3ccccc23)CC1	-2	63*	0.4	80*	9	0.2
Cc1ccc(CNC(=O)CCS(=O)(=O)c2cccc3nonc23)cc1	-1	37	0.6	-23	-4	1.2
c1ccc(NCc2cccnc2)cc1	0	10	0.9	6	6	0.9
CCN1C(=O)CC(NCc2ccc3c(c2)OCO3)C1=O (stereo not drawn)	0	7	0.9	-1	-1	1
C/C=C/c1ccc(OCCN2C(=O)NC(C)(C)C2=O)c(OC)c1	-1	37	0.6	11	4	0.9
CCOc1cccc(NC(=O)Cc2cccs2)c1	1	86*	0.1	58*	-8	0.4
Cc1cccc(OCCC(=O)NCC(=O)Nc2c(C)cccc2C)c1	0	·	·	·	·	·
O=C(COc1cccnc1[N+](=O)[O-])Nc1cccc(S(=O)(=O)N2CCCCC2)c1	0	·	·	·	·	·
O=S(=O)(c1cc(Cl)ccc1Cl)N1CCCCC1	-1	65*	0.4	-229	12	3.3*
SMILES	MRP-1 activ	CYP2C19 inh	CYP2C19 act	CYP2C9 inh	MRP resist rev	CYP2C9 activ
N#Cc1c(N2CCOCC2)nc(-c2ccco2)c2c1CCCC2	-3	21	0.8	67*	-3	0.3
CC1CCC/C(=C(\C#N)c2nc(-c3cc4ccccc4oc3=O)cs2)C1 (stereo not drawn)	5.2*	·	·	·	·	·
C=CCn1c(CCC(=O)O)ccc1-c1ccccc1	-3	39	0.6	70*	-5	0.3
Cn1c(C(C)(O)C(O)c2ccccc2)nc2ccccc21 (stereo not drawn)	0	·	·	·	·	·
Cc1ccc(Cl)cc1N1CCN(C(c2ccc(C#N)cc2)c2nnnn2C2CCCC2)CC1 (stereo not drawn)	-2	29	0.7	56*	-5	0.4
CN(C)c1ccc(/C=N/c2cc(-c3ccccc3)nn2-c2ccccc2)cc1	1	2	1	52*	·	0.5
COc1ccccc1CNc1nc2nc(C)c(Cl)c(=O)n2[nH]1	-1	2	1	61*	-14	0.4
O=C(COC(=O)c1ccccc1OCC(=O)Nc1ccc(Br)cc1)Nc1ccccc1	-3	·	·	·	·	·
O=C(NC1CCCCC1)C(c1ccc(F)cc1)N(C(=O)c1cccs1)c1ccc2c(c1)OCO2 (stereo not drawn)	-3	-5	1.1	14	·	0.9
CSc1nnc(-c2ccc(S(=O)(=O)N3CCCC3)cc2)n1C	-1	16	0.8	-6	8	1.1
COC(=O)c1sc(NC(=O)c2cc(-c3ccccc3)nc3ccccc23)c(C#N)c1C	-2	8	0.9	64*	·	0.4
Cn1c(CS/C(N)=N/N=C/c2ccccc2)c(Br)c(=O)n1-c1ccccc1	-3	·	·	·	·	·
CN(C)c1ccc(NC(=O)Oc2ccccc2)cc1	0	91*	0.1	6	-22	0.9
COc1cc(OC)cc(C(=O)OCn2nnc3ccccc3c2=O)c1	0	-20	1.2	-7	-10	1.1
Cc1c(C(=O)Nc2ccncc2)oc2c1C(=O)CC(C)(C)C2	-1	99*	0	94*	21	0.1
COc1ccc(Br)cc1C(=O)Nc1ccc(N2CCN(S(C)(=O)=O)CC2)cc1	0	16	0.8	-97	-4	2*
C=CCn1c(N)c(C(=O)N2CCOCC2)sc1=S	-3	46	0.5	70*	13	0.3
CCOc1cc(N2CCOCC2)c(OCC)cc1NC(=O)Cc1ccccc1OC	0	32	0.7	3	·	1
CCCC12C(=O)C(C)(C(c3ccccc3)=C1c1ccccc1)C1C(=O)N(c3ccc(C)cc3)C(=O)C12 (stereo not drawn)	3	·	·	·	·	·
CCOC(=O)/C(C(=O)Nc1ccccc1Br)=C1/NC(C)(C)Cc2ccccc21	-2	·	·	·	·	·
O=C(NNS(=O)(=O)c1ccccc1)c1ccc(O)cc1	-1	·	·	·	·	·
CCOC(=O)N1CCN(C(=O)c2ccccc2CCc2ccccc2)CC1	0	77*	0.2	87*	-27	0.1
O=C(Cn1cc2c(n1)CCCCC2)NCc1ccccc1	0	84*	0.2	-154	-10	2.5*
COc1ccc(Cn2nnnc2CN(Cc2cc3cccc(C)c3[nH]c2=O)C2CCCC2)cc1	-4	47	0.5	61*	15	0.4
Cc1ccc(S(=O)(=O)Nc2cccc(-c3cn4ccsc4n3)c2)cc1	-2	100*	0	99*	-22	0
Cc1nn(Cc2ccccc2)c(N)c1-c1ccccc1	-2	63*	0.4	21	17	0.8
CCOc1ccc(Cn2c(O)cc(=O)[nH]c2=O)cc1	0	·	·	·	-7	·
CC(CN1CCOCC1)OC(=O)c1ccc2c(c1)OCCO2 (stereo not drawn)	1	18	0.8	0	10	1
COc1ccc(CNCCSc2nnnn2C)cc1OC	0	12	0.9	-26	-3	1.3
